Data reported in PubChem BioAssay (Tox21).
Inconclusive results are not listed. Values without a mark were called inactive. Calls of active or inactive are those of the source. The call rests on the fitted dose curve; in most records, active means well fitted activation curve with a large enough effect in the signal ratio in the repeat runs (not every such curve was filed as active); inconclusive means weak or mixed curves; inactive means flat fitted curve, though single readings scatter; the % refers to the signal ratio.

assay: qHTS assay to identify small molecule agonists of the hypoxia (HIF-1) signaling pathway (AID 1224846); conditions: HRE-bla ME-180 cells, beta-lactamase ratio, 17 h; series mostly up to 76.8 µM
Source text: U.S. Tox21 Program National Center for Advancing Translational Sciences [NCATS] NIH Chemical Genomics Center [NCGC] U.S. Environmental Protection Agency [EPA] National Institutes of Environmental Health Sciences [NIEHS] National Toxicology Program [NTP] U.S. Food and Drug Administration [FDA] Tox21 Assay Overview: Hypoxia-inducible factor-1 (HIF-1) is the major hypoxia-regulated transcription factor that controls cellular responses to low oxygen concentration. HIF-1 is composed of two subunits: hypoxia responsive HIF-1-alpha and constitutively expressed HIF-1-beta, which is also known as aryl hydrocarbon receptor nuclear translocator. During hypoxic conditions, HIF-1-alpha heterodimerizes with HIF-1-beta and translocates into the nucleus where the HIF-1 complex binds to the hypoxia-response element (HRE) and activates expression of target genes such as VEGF (vascular endothelial growth factor). The HIF-1 pathway is essential to normal growth and development, and is involved in the pathophysiology of cancer, inflammation, and ischemia. Using a beta-lactamase reporter-gene under control of the hypoxia response element, a cell-based assay [CellSensor(TM) HRE-bla ME-180 from Life Technologies, Carlsbad, CA] was used to measure hypoxia-induced signaling. Tox21 10K library compounds were measured for their ability to induce the reporter gene activity.
Tox21 Assay Protocol Summary: HRE-bla ME-180 cells were dispensed at 2,000 cells per well in 6 uL of assay medium containing 0.5% dialyzed FBS into black wall/clear-bottom 1536-well plates using a Multidrop Combi (Thermo Scientific, Waltham, MA) dispenser. After the assay plates were incubated at 37C and 5% CO2 for 5 hrs, 23 nL of compounds dissolved in DMSO, positive controls or DMSO only was transferred to each well of the assay plate using a Pintool station (Kalypsys, San Diego, CA). The assay plates were incubated at 37C and 5% CO2 for 17 hrs. One uL of LiveBLAzerTM B/G FRET substrate (CCF4-AM) (Life Technologies) was added to each well using a Flying Reagent Dispenser (Aurora Discovery, San Diego, CA).
On the % scale 0 is the no-effect control and ±100 the full control effect.

Question: With `CCCCC(CC)COCCCN` (stereo not given) as the compound, how does the outcome read?
Answer: inactive

Question: For `C=C(C)C(=O)OCCOc1ccccc1`, which outcome is on record?
Answer: inactive

Question: Which outcome does the source give for `CCCc1ccccc1` here?
Answer: inactive

Question: Which outcome does the source give for `c1ccc(OCc2ccc(CCCN3CCOCC3)cc2)cc1` here?
Answer: inactive

Question: For `O=C(O)/C=C/c1cnc[nH]1`, which outcome is on record?
Answer: inactive

Question: Which outcome does the source give for `CC1(C)[C@H]2CC[C@]1(C)[C@H](O)C2` here?
Answer: inactive

Question: Which outcome does the source give for `O=C(O)Cc1sc(-c2ccccc2)nc1-c1ccc(Cl)cc1` here?
Answer: inactive

Question: With `ClC(Cl)(Cl)c1ccc(C(Cl)(Cl)Cl)cc1` as the compound, how does the outcome read?
Answer: inactive

Question: With `Oc1ccc(C(O)CNCCCCCCNCC(O)c2ccc(O)c(O)c2)cc1O` (stereo not given) as the compound, how does the outcome read?
Answer: inactive

Question: Which outcome does the source give for `CCOC(=O)C1=C(C)NC(C)=C(C(=O)OC)C1c1cccc([N+](=O)[O-])c1` (stereo not given) here?
Answer: inactive

Question: With `O=C1CCCCCO1` as the compound, how does the outcome read?
Answer: inactive

Question: With `CC(C)CC=O` as the compound, how does the outcome read?
Answer: inactive

Question: For `N[C@H]1C(O)O[C@H](CO)[C@H](O)[C@@H]1O` (stereo not given in full), which outcome is on record?
Answer: inactive

Question: Which outcome does the source give for `CC(C)(Oc1ccc(Cl)cc1)C(=O)OCCCOC(=O)C(C)(C)Oc1ccc(Cl)cc1` here?
Answer: inactive

Question: Which outcome does the source give for `CC(=O)SCc1ccco1` here?
Answer: inactive

Question: Which outcome does the source give for `CCCCCCc1ccc(N)cc1` here?
Answer: inactive

Question: With `CC(C)c1ccc2c(C(C)C)cc(C(C)C)c(S(=O)(=O)O)c2c1` as the compound, how does the outcome read?
Answer: inactive

Question: Which outcome does the source give for `Cl/C(=C\n1cncn1)c1ccc(Cl)cc1Cl` here?
Answer: inactive

Question: Which outcome does the source give for `CC(C)CCCC(C)CCO` (stereo not given) here?
Answer: inactive

Question: With `CCCCCCOC(=O)CCC` as the compound, how does the outcome read?
Answer: inactive

Question: Which outcome does the source give for `CCOc1cc(OCC)c(C(=O)CCC(=O)O)cc1OCC` here?
Answer: inactive

Question: For `CC(C)(C)C1CCCCC1O` (stereo not given), which outcome is on record?
Answer: inactive

Question: Which outcome does the source give for `COC(=O)CSc1cc(N=c2sc(=O)n3n2CCCC3)c(F)cc1Cl` here?
Answer: inactive

Question: Which outcome does the source give for `CC(=O)/C(C)=C/C1C(C)=CCCC1(C)C` (stereo not given) here?
Answer: inactive

Question: Which outcome does the source give for `CCCCCCCCCC(=O)OCC` here?
Answer: inactive

Question: With `CCCC(=O)OCC` as the compound, how does the outcome read?
Answer: inactive

Question: For `CC/C(=C\C(=N/O)C(N)=O)C(C)[N+](=O)[O-]` (stereo not given), which outcome is on record?
Answer: inactive

Question: With `O=C(CCN1CCN2CCCC2C1)N1c2ccccc2Sc2ccc(Cl)cc21` (stereo not given) as the compound, how does the activation read?
Answer: -0.917% [at 15.8 µM]

Question: For `C[C@@H](C1=C(CCN(C)C)Cc2ccccc21)c1ccccn1`, which outcome is on record?
Answer: inactive

Question: With `O=[N+]([O-])c1cc[n+]([O-])cc1` as the compound, how does the outcome read?
Answer: inactive

Question: With `CC(C)NCC(O)c1cc(O)cc(O)c1` (stereo not given) as the compound, how does the outcome read?
Answer: inactive

Question: Which outcome does the source give for `CC(C)(C)c1cc(O)c(C(C)(C)C)cc1O` here?
Answer: inactive

Question: Which outcome does the source give for `CCCCCCCCC(CO)CCCCCC` (stereo not given) here?
Answer: inactive

Question: For `CN1CCC(=C2c3ccccc3CCc3sccc32)CC1`, which outcome is on record?
Answer: inactive

Question: With `C=CC(=O)OCCOC(=O)CCC(=O)O` as the compound, how does the outcome read?
Answer: inactive

Question: With `CC(=O)[C@@]1(O)CC[C@H]2[C@@H]3C[C@H](C)C4=CC(=O)CC[C@]4(C)[C@H]3CC[C@@]21C` as the compound, how does the outcome read?
Answer: inactive

Question: For `OCCC1CCCCN1` (stereo not given), which outcome is on record?
Answer: inactive

Question: Which outcome does the source give for `CCCCOc1ccc(CC(=O)NO)cc1` here?
Answer: inactive

Question: For `O=C1Nc2cc(Cl)ccc2Oc2ccccc21`, which outcome is on record?
Answer: inactive

Question: With `CCOc1nc2cccc(C(=O)O)c2n1Cc1ccc(-c2ccccc2-c2nn[nH]n2)cc1` as the compound, how does the outcome read?
Answer: inactive
